Structures are written as SMILES. Records with an inconclusive call do not appear. Values without a mark were called inactive. Calls follow the shape of the dose curve; as a rule, active = well fitted curve in the direction sought with a large enough effect; inconclusive = small, poorly fitted or top-dose-only effect, or another doubt; inactive = no such curve, though single readings can be large or run the other way.

The values below come from PubChem BioAssay (NCATS).
% is scaled to controls: 0 for no effect and ±100 for the full control effect.

The target of this experiment is Metallo-beta-lactamase type 2 (Klebsiella pneumoniae) (UniProt C7C422). Briefly: qHTS to identify inhibitors of the New Delhi Metallo-beta-lactamase (NDM): assay validation screen against the NCATS LOPAC Collection (AID 1794843).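 Also: nitrocefin turnover by NDM-1 measured as 485 nm absorbance at plateau.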 The settings on record: NDM-1 enzyme, nitrocefin hydrolysis, absorbance 485 nm; series mostly up to 38.4 µM; activity change, negative = inhibition: at the top concentration. An outline of the steps: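 NDM-1 at 2 nM final in 50 mM HEPES pH 7.0 with 1 uM ZnSO4 and 0.01% Tween20 was preincubated with library compounds in DMSO. Nitrocefin (50 uM stock) was then added, and absorbance at 485 nm was read at the kinetic plateau.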
Sequence of Metallo-beta-lactamase type 2 (Klebsiella pneumoniae) (C7C422 whole entry, looked up): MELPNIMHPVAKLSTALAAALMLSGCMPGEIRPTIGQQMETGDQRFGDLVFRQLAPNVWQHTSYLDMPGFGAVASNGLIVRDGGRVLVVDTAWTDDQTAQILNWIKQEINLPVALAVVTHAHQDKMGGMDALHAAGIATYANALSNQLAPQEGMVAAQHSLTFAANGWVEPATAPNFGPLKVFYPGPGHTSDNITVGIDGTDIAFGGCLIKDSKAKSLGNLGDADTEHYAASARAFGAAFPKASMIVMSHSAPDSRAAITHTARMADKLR
Background: qHTS replaces the single test concentration by a dilution series.
For `CC(N)(Cc1ccc(O)cc1)C(=O)O` (stereo not drawn), the “activity change, negative = inhibition” value is 0.602%. As for `COc1ccc(CCN(C)CCc2ccc(OC)c(OC)c2)cc1OC`, the “activity change, negative = inhibition” value is -0.737%. To `CC1=C(C(=O)O)N2C(=O)[C@@H](NC(=O)C(N)C3=CCC=CC3)[C@H]2SC1` (stereo partly drawn) belongs -2.75%; to `N=S(=O)(O)Cc1noc2ccccc12`, 1.78%; to `CCCCCC(O)CCCC(=O)O` (stereo not drawn), 1.22%.

In the case of `CCCCCCC(=O)OC1CC(C)(C)NC(C)(C)C1`, the “activity change, negative = inhibition” value was -8.25%. The same measure for `OC[C@H]1O[C@@H](n2cnc3cncnc32)[C@H](O)[C@@H]1O`: -2.77%; for `Cn1ccnc1`: 7.57%; for `CCC(=O)N1CCN(C(=O)c2ccccc2)CC1`: 3.94%.

Regarding `Nn1nnc2ccccc21`, the “activity change, negative = inhibition” value was -0.959%.

Consider `O=C1NC(=O)c2cc(Nc3ccccc3)c(Nc3ccccc3)cc21`, for which the “activity change, negative = inhibition” value was -2.82%.

Take `Nc1nc2ccc(Cl)cc2c2nc(-c3ccco3)nn12`: the “activity change, negative = inhibition” value is 6.34%. As for `COc1cccc(OC)c1OCCNCC1CSc2ccccc2O1` (stereo not drawn), the “activity change, negative = inhibition” value was 0.788%. Consider `Cc1cccc(C)c1OCC(N)C(C)C` (stereo not drawn), for which the “activity change, negative = inhibition” value is 0.867%. As for `CSC(=N)N`, the “activity change, negative = inhibition” value is -11.6%. `NC1CONC1=O` (stereo not drawn): the “activity change, negative = inhibition” value is -14.1%. For the compound `C=CCNc1ncnc2ccc(Br)cc12`, the “activity change, negative = inhibition” value is -0.99%. Regarding `CC(C)(CO)Cc1cc(C(C)(C)C)c(O)c(C(C)(C)C)c1`, the “activity change, negative = inhibition” value is 7.51%. For the compound `CCCCCCN(CCCCCC)C(=O)Cc1c(-c2ccc(F)cc2)[nH]c2ccccc12`, the “activity change, negative = inhibition” value was -2.87%. For `CC(=O)SC1CC2=CC(=O)CC[C@]2(C)C2CC[C@@]3(C)C(CC[C@@]34CCC(=O)O4)C12` (stereo partly drawn), the “activity change, negative = inhibition” value was -2.62%. Consider `CCCCCCCCCCC(C)(C)C(=O)Nc1c(OC)cc(OC)cc1OC`, for which the “activity change, negative = inhibition” value is -10.5%.

For `O[Si](CCCN1CCCCC1)(c1ccc(F)cc1)C1CCCCC1` (stereo not drawn), the “activity change, negative = inhibition” value was 0.323%. In the case of `O=c1cc(-c2ccccc2F)[nH]c2cc3c(cc12)OCO3`, the “activity change, negative = inhibition” value was -8.45%.
